Results on 85 compounds are retold here after paper PMC4336329 (PLoS ONE, 2015).

In all, about 310,000 compounds went through this assay and about 14,000 (4.5%) showed an effect of 50% or more. The effect is printed as a negative number. For the sample, strong results were picked, then their nearest neighbours and some compounds at random.
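Further: peak tail current of the secondary pulse compared with the same well before compound.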

In the experiment the target is human ether-à-go-go-related gene (hERG) potassium channel (human, UniProt Q12809). Description: primary screen, population patch clamp on CHO cells stably expressing hERG; higher = less effect of the substance.
human ether-à-go-go-related gene (hERG) potassium channel, sequence (Q12809 whole entry, looked up): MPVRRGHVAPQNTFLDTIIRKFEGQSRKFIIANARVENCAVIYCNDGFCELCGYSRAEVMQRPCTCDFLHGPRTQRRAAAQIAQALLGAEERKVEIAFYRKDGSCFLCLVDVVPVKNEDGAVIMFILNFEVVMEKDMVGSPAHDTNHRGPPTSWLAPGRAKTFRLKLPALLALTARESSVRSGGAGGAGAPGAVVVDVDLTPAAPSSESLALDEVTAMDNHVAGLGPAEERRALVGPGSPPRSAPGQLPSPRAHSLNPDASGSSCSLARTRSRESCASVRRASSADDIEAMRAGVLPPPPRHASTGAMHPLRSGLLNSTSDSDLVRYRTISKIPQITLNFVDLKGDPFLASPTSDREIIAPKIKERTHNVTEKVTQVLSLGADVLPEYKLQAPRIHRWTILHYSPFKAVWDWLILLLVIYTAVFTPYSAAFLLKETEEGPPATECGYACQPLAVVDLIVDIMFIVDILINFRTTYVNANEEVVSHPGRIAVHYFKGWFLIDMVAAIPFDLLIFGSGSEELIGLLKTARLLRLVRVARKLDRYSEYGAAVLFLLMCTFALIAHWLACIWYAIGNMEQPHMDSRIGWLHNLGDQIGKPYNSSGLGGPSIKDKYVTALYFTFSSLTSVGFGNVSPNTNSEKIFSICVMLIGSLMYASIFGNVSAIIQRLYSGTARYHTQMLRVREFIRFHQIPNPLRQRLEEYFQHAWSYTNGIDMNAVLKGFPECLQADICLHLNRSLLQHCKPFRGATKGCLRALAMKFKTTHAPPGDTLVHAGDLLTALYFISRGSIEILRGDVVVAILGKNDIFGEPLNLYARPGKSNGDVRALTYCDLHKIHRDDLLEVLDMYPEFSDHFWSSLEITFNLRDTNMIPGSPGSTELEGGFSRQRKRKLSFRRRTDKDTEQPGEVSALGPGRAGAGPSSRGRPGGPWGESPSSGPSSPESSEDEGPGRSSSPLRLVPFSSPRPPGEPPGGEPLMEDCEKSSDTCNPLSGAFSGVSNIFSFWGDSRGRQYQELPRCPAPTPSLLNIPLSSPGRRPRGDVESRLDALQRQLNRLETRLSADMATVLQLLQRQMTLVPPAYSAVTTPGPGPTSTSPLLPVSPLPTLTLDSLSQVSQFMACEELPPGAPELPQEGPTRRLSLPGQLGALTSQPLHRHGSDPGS
For `Cc1nn(CCC#N)c(NC(=O)c2ccccc2)c1P(=O)(Nc1ccc(Br)cc1)N1CCOCC1` (stereo not shown), the “hERG current change (%, negative = inhibition) at 10uM” value was 20.6%.
The result for `O=C(c1ccco1)N1CCN(C2CC(=O)N(c3ccc4c(c3)OCO4)C2=O)CC1` (stereo not shown) reads -16.8%.
As to `CCOC(=O)C1(CCOc2ccccc2)CCN(Cc2ccc3c(c2)OCCO3)CC1`, the “hERG current change (%, negative = inhibition) at 10uM” value is -73.3%.
With `O=C1c2ccccc2-c2c1cccc2C(=O)N1CCCCCC1`, the “hERG current change (%, negative = inhibition) at 10uM” value was 0.506%.
The result for `COc1ccc(Cc2noc(CN3CCN(Cc4csc(C)n4)CC3)n2)cc1OC` reads 18.2%; that for `O=C(NNC(=O)C1COc2ccccc2O1)c1cccc([N+](=O)[O-])c1` (stereo not shown), -7.35%.
The result for `Cc1[nH]c2ccccc2c1C(=O)CN1CC(C)CC(C)C1` (stereo not shown) reads 0.738%.
Regarding `CCCCN(C)Cc1c(C)[nH]c2ccccc2c1=O`, the “hERG current change (%, negative = inhibition) at 10uM” value is listed as -2.26%.
The result for `CC1CN(CCOCCSc2ccccc2)CC(C)O1.Cl` (stereo not shown) reads -14.9%.
Consider `Cc1ccccc1C(OCC(O)CN1CCCCC1CCO)c1ccccc1` (stereo not shown), for which the “hERG current change (%, negative = inhibition) at 10uM” value was -61.6%.
On to `COc1cc2c(cc1OC)CN(C(=O)COc1ccc(C)c(C)c1)CC2`, for which the “hERG current change (%, negative = inhibition) at 10uM” value stood at -11.9%.
As to `CCN1C(Nc2ccccc2)=NC[C@@H]1CC(C)C`, the “hERG current change (%, negative = inhibition) at 10uM” value is 3.75%.
For the compound `CCCCN(CC)CCCNC(=O)c1ccc(CS(=O)(=O)c2c(Cl)cccc2Cl)o1`, the “hERG current change (%, negative = inhibition) at 10uM” value is reported as -55.4%.
The result for `Cc1sc2nc(C3CC3)nc(N3CCN(C(=O)c4ccc(Cl)cc4)CC3)c2c1C.Cl` reads -57.1%; that for `Cn1c(=O)n(Cc2ccccc2)c(=O)c2c1nc1n2CCN1Cc1ccco1`, -36.7%; that for `COc1ccccc1Nc1nc(N)nc(CSc2ncccn2)n1`, -24.2%.
The result for `O=C1OCCC1Sc1nc2ccccc2c(=O)n1Cc1ccccc1` (stereo not shown) reads -82.4%.
Under `O=S(=O)(NCCN1CCCC1)c1ccc(Cl)cc1` stands 10.3%; under `COC(C)(C)[C@H](O)COc1c2ccoc2cc2oc(=O)ccc12`, 11.2%; under `CCCCNC(=O)C1CCN(S(=O)(=O)c2ccc3c(c2)CC(C)N3C(=O)C2CC2)CC1` (stereo not shown), 1.16%.
Consider `CC(C)c1ccccc1OCC(=O)NCC(c1cccs1)N1CCOCC1` (stereo not shown), for which the “hERG current change (%, negative = inhibition) at 10uM” value was -50.2%.
Under `CCSc1nsc(NC(=O)Nc2cccc(C(C)=O)c2)n1` stands 10.5%.
Under `Cc1cc(=O)[nH]c(SCc2nc3ncccn3c2Br)n1` stands 14.6%.
Under `CC(=O)Nc1ccc(S(=O)(=O)N2CC(=O)NC(=O)C2)cc1` stands 29.9%; under `[N-]=[N+]=CC(=O)OC[C@H](N)C(=O)O`, 10.8%; under `O=C(NCc1ccc2c(c1)OCO2)C1CCCN(C(=O)c2ccc(Cl)cc2)C1` (stereo not shown), -34.4%.
As for `O=C(CN1C2=NCCCN2c2ccccc21)c1cccs1`, the “hERG current change (%, negative = inhibition) at 10uM” value is -18.4%.
Under `Cc1cccc(CN2CCCC(C(=O)Nc3ccccc3Oc3cccnc3)C2)c1` (stereo not shown) stands -43.9%; under `COc1cccc(N2CCN(C(=O)c3cn(Cc4ccccc4)nc3-c3cccnc3)CC2)c1`, -12.9%.
In the case of `COc1ccc(SC[C@H](Cc2ccccc2)N2CC[C@@H](O)CCC2=O)cc1`, the “hERG current change (%, negative = inhibition) at 10uM” value was determined as -8.62%.
Under `O=C(Nc1nc2ccccc2n1Cc1ccc(Cl)cc1)c1ccco1` stands 5.47%; under `CCCNC(=O)C1CCN(c2nc(C)cc(C)n2)CC1`, 0.749%; under `Cc1cccc(OCC(=O)NCC(=O)n2nc(C)cc2C)c1`, 10.5%.
The result for `O=C(COc1ccccc1Cl)N1CCCC(N2CCN(c3ccc(F)cc3)CC2)C1` (stereo not shown) reads -65.8%.
Under `CSc1ncc(CN2CCN(C(C)C)C(CCO)C2)cn1` (stereo not shown) stands -2.82%; under `CCCn1c2ccccc2c2cnn(CC(=O)NCCCOC)c(=O)c21`, -1.43%; under `CCCN1CCC(=O)N([C@H](CO)Cc2ccccc2)CC1`, 0.476%.
In the case of `O=C(NCC1CC1)c1onc(CSc2ccc(F)c(F)c2)c1C(=O)NCC1CC1`, the “hERG current change (%, negative = inhibition) at 10uM” value is -56.1%.
As for `CC1(C)CC(c2csc(N)n2)CCO1` (stereo not shown), the “hERG current change (%, negative = inhibition) at 10uM” value was 2.95%.
The result for `COc1cc(OC)cc(C(=O)N2CCC(N3CCCCCC3)CC2)c1` reads -5.77%; that for `COc1ccc(-c2nc(NC(C)=O)sc2-c2ccccc2)cc1`, 34.7%; that for `CSc1cc(C)nc(N(C)C(C)=O)n1`, 27.1%.
Under `CC1=C(C(=O)Nc2ccccc2)C(c2ccco2)C(C#N)=C(SCC(N)=O)N1` (stereo not shown) stands -3.31%; under `NS(=O)(=O)c1cccc(NC(=O)c2cccnc2Oc2ccccc2)c1`, 12.7%; under `CCOc1ccc(S(=O)(=O)N2CCC(C(=O)NC3CCCCC3)CC2)cc1`, 18.3%.
On to `CN1CCN(C(=O)c2cnn3c2NC(c2ccccc2)CC3C(F)(F)F)CC1` (stereo not shown), for which the “hERG current change (%, negative = inhibition) at 10uM” value stood at 17.1%.
With `Cc1nccn1CCCNC(=O)CC1C(=O)NCCN1Cc1ccccc1C(F)(F)F` (stereo not shown), the “hERG current change (%, negative = inhibition) at 10uM” value is given as 9.64%.
Under `O=C1[C@@H]2CSCN2C(=O)CN1CCc1cccc(F)c1` stands -20.9%.
Under `COc1cccc2c1OCC(CN1CCN(Cc3ccccc3)C(CCO)C1)=C2` (stereo not shown) stands -47.6%.
In the case of `COc1ccccc1-c1cc(C(=O)NCc2ccc(Cl)cc2)no1`, the “hERG current change (%, negative = inhibition) at 10uM” value is given as 3.64%.
Turning to `CCCOc1ccc(N2C(=O)CC(NCc3ccc(S(N)(=O)=O)cc3)C2=O)cc1` (stereo not shown), the “hERG current change (%, negative = inhibition) at 10uM” value is on record as 4.38%.
Turning to `CC(C)(C)NC(=S)N/N=C/c1cc(Br)c(O)c(Br)c1`, the “hERG current change (%, negative = inhibition) at 10uM” value is listed as 29.8%.
Under `CCOc1ccc(OCCC(=O)N(CC)CC(=O)Nc2c(F)cccc2F)cc1` stands -60.2%; under `COc1ccc(CNC(=O)CN(Cc2ccccc2)C(=O)c2csnn2)cc1`, -32.3%; under `CCN(Cc1ccccc1)C(=O)c1cc(COc2c(F)cccc2F)on1`, 3.85%.
The result for `COc1ccc(Cl)cc1NC(=O)CN1CCC(n2nnc3cc(F)ccc32)CC1` reads -7.93%; that for `CN(C)S(=O)(=O)c1ccc(NC(=O)CN2CCOCC2)cc1`, 9.72%.
Under `CS(=O)(=O)N1CCC(C(=O)N2CCC(Cc3ccccc3)CC2)CC1` stands -15.1%.
For `Cc1nonc1OC(C)CNc1ccc([N+](=O)[O-])cc1` (stereo not shown), the “hERG current change (%, negative = inhibition) at 10uM” value is -58.7%.
Consider `CC1(C)CC(=O)C(C=NCCN2CCN(C(=O)Cc3ccc(F)cc3)CC2)=C(O)C1`, for which the “hERG current change (%, negative = inhibition) at 10uM” value was found to be -23.5%.
The result for `O=c1ccn(Cc2ccccc2Cl)cc1` reads 8.8%.
The result for `Cn1nccc1C(=O)N1CCOCC1` reads 5.59%.
Under `O=[N+]([O-])c1ccc(O)c(-c2nn[nH]n2)c1` stands 1.52%.
Take `Cc1ccc(-c2nnc(N3CCCCC3)c3ccccc23)cc1S(=O)(=O)NCC1CCCO1` (stereo not shown): the “hERG current change (%, negative = inhibition) at 10uM” value is -16%.
The result for `Cc1ccc(-n2c(SCC(=O)NCc3ccco3)nc3c(sc4ccccc43)c2=O)cc1` reads 14.8%; that for `CCC1=Nc2cc(C(=O)O)ccc2Sc2ccccc21`, 21.2%.
As for `CC(OC(=O)C1CCN(S(=O)(=O)c2ccccc2)CC1)C(=O)Nc1ncc(Cl)cc1Cl` (stereo not shown), the “hERG current change (%, negative = inhibition) at 10uM” value is recorded as -64%.
Under `O=[N+]([O-])c1ccc(N2CCN(c3ccccc3Cl)CC2)cn1` stands -34.3%; under `O=C(NCc1cccnc1)Nc1cccc(Cl)c1`, 15%.
On to `CCCC(=O)OCC(=O)Nc1cc(Cl)ccc1[N+](=O)[O-]`, for which the “hERG current change (%, negative = inhibition) at 10uM” value is reported as 16.8%.
Regarding `CN1CCN(C(=O)C(C(=O)c2ccc(F)cc2)n2ccccc2=O)CC1` (stereo not shown), the “hERG current change (%, negative = inhibition) at 10uM” value is given as -1.24%.
Under `CC(=O)c1cccc(NC(=O)CCCNC(=O)c2ccc(Cl)cc2)c1` stands 2.99%; under `CCOC(=O)c1cnc2ccc(OC)cc2c1Nc1ccc2c(c1)OCCO2`, 1.43%.
Under `CN(Cc1cccs1)C(=O)c1ccc(S(=O)(=O)N2CCCCC2)cc1` stands -18.8%; under `COc1ccc2c(c1)c(C(=O)N1CCN(C)CC1)c(C)n2-c1ccccc1`, -44%; under `CCOc1ccc2nc(N3CCCCCC3)sc2c1`, -19.2%.
The result for `Cn1cc(CN2CCN(c3ccccc3)CC2)c2ccccc21` reads -54%; that for `Oc1ccc(N=Nc2ccc3c(c2)OCCO3)c(O)c1`, 22.6%.
`CN(c1ccccc1)S(=O)(=O)c1cc(C(=O)NCCCn2ccnc2)ccc1Cl`: the “hERG current change (%, negative = inhibition) at 10uM” value is on record as -60.3%.
`C=CCc1ccc(OCC(O)COCC)c(OC)c1` (stereo not shown): the “hERG current change (%, negative = inhibition) at 10uM” value was -3.56%.
As to `CCN(CC)CCN1C(=O)c2ccccc2NC1c1cc(OC)c(OC)c(OC)c1` (stereo not shown), the “hERG current change (%, negative = inhibition) at 10uM” value is reported as -40.7%.
Under `O=C(CNC(=S)N(Cc1ccccc1F)C1CCCCC1)NC1CC1` stands -4.74%; under `O=C(CCNS(=O)(=O)c1cccc2nsnc12)NC1CCCc2ccccc21` (stereo not shown), 9.49%.
The result for `Cc1ccc(S(=O)(=O)N2CCC(C(=O)NCc3ccccc3Cl)CC2)cc1` reads -4.47%; that for `O=C(Cc1ccccc1)Nc1ccc(SC(F)F)cc1`, -29.7%.
